{"source": "PubChem BioAssay AID2390", "about": "(National Center for Advancing Translational Sciences (NCATS), 2010)", "note": "Some of the results follow. Results filed as inconclusive are left out. The source made the active and inactive calls. Calls come from the whole dose curve; as a rule, active = well fitted inhibition curve with a large enough effect; inconclusive = small, poorly fitted or top-dose-only effect; inactive = no such curve, though single readings can be large or run the other way.", "data": [{"biological_target": "Regulator of G-protein signaling 12 (Homo sapiens) (UniProt O14924)", "sequence (O14924 whole entry, looked up)": "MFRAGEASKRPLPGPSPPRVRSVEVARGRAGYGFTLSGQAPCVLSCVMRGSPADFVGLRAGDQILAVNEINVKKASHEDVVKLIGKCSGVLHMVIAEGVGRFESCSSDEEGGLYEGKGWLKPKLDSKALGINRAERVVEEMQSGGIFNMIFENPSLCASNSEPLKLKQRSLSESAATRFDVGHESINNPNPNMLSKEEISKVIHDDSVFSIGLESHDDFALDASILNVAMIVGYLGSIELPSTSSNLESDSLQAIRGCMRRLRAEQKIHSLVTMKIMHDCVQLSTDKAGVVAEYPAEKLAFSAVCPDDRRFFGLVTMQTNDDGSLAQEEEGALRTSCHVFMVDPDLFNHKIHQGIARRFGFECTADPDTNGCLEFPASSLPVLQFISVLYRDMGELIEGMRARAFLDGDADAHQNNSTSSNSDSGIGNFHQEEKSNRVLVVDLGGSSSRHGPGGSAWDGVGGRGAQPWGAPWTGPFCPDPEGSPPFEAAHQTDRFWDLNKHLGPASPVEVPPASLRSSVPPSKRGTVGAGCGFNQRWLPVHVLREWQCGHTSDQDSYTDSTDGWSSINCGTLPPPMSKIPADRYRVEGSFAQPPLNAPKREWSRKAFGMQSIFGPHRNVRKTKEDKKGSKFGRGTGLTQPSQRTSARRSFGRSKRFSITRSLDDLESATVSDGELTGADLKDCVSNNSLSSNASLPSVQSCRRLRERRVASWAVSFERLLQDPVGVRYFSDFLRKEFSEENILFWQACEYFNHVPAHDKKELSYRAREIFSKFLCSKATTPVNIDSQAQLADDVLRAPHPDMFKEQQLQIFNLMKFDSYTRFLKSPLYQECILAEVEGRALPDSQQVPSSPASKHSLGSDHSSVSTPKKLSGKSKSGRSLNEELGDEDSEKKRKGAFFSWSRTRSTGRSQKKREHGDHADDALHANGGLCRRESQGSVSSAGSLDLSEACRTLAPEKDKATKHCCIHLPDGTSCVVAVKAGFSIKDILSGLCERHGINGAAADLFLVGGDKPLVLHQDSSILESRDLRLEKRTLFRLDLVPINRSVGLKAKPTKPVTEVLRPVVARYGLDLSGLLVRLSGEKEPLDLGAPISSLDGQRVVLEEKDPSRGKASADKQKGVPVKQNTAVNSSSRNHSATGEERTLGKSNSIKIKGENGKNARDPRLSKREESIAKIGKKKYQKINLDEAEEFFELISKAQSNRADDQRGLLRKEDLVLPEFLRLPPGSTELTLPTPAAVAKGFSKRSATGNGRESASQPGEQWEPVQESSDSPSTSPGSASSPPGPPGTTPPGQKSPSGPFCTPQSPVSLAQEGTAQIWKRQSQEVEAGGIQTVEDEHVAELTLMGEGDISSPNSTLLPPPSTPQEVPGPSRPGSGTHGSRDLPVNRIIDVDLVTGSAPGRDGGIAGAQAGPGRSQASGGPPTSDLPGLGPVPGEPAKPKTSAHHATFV", "test": "Confirmation qHTS Assay for Inhibitors of RGS12 GoLoco Motif Activity (Red Fluorophore)", "settings": "Gai1/rhodamine-RGS12 GoLoco peptide fluorescence polarization; series mostly up to 57.1 µM; activity, negative = inhibition: at the top concentration", "excerpt": "G-protein-coupled receptors (GPCRs) are major targets for drug discovery. The regulator of G-protein signaling (RGS)-protein family has important roles in GPCR signal transduction. RGS proteins contain a conserved RGS-box, which is often accompanied by other signaling regulatory elements. RGS proteins accelerate the deactivation of G proteins to reduce GPCR signaling; however, some also have an effector function and transmit signals. Combining GPCR agonists with RGS inhibitors should potentiate responses, and could markedly increase the agonist's regional specificity. The diversity of RGS proteins with highly localized and dynamically regulated distributions in brain makes them attractive targets for pharmacotherapy of central nervous system disorders. […] A complex of Gai1 and fluorescently labeled G-alpha-binding peptide (the \"GoLoco motif\") derived from RGS12 is incubated with library members. Inhibitors of the binding are detected by a decrease in the fluorescence polarization (FP) of the fluorophore. Protein was supplied by Prof. David Siderovski, University of North Carolina at Chapel Hill. This BioAssay is a confirmatory run of primary qHTS protocol (AID: 880). See following reference for more details: Kimple AJ, et al. Comb Chem High Throughput Screen. 2008 Jun;11(5):396-409. Assay Submitter: Siderovski, David P, University of North Carolina at Chapel Hill Screening Center PI: Austin, C.P. Screening Center: NIH Chemical Genomics Center [NCGC] NIH Grant: NS053754-01\nReagents/Controls: Assay Buffer: 10 mM Tris-HCl, 150 mM NaCl, 0.1 mM GDP (prepared fresh), and 0.05% NP40 at pH 7.5. […] 15 nM Rhodamine labeled peptide/25 nM protein in columns 1, 2, 5 - 48. Titration of unlabeled peptide control ([H][…][NH2], custom synthesized and HPLC-purified by Tufts University Core Facility) from 20 mM, then 1:2 dilution, 16-point in duplicate, pin-transferred to column 2, rows 1 to 32. Column 1 is neutral. Rhodamine-labeled peptide (Rhodamine-[…]-NH2) was custom-synthesized and HPLC-purified by Invitrogen (Carlsbad, CA). Assay Steps. Four uL of reagents were dispensed to 1536-well Greiner black solid-bottom plates. Compounds and controls (23 nL) were transferred via Kalypsys PinTool. The plates were incubated for 10 min at room temperature, and then read on ViewLux (Perkin-Elmer) High-throughput CCD imager using BODIPY for the rhodamine-labeled decapeptide probe. During dispense, reagent bottles were kept submerged into 4 deg C water bath and all liquid lines were covered with aluminum foil to minimize probe and protein degradation. All screening operations were performed on a Kalypsys robotic system (Kalypsys, Inc., San Diego, CA) containing one RX-130 and two RX-90 anthropomorphic robotic arms.", "values": [{"smiles": "Cc1cc2nc3c(=O)n(Cc4ccccc4)c(=O)[nH]c3nc2cc1N", "Potency": "3.98 µM (active)"}, {"smiles": "CCn1c(SCC(=O)NCc2ccco2)nnc1-c1ccc(N)cc1", "activity, negative = inhibition": "13.1% (inactive)"}, {"smiles": "O=C(Nc1cccc(Nc2nccc(Nc3cccc(C(F)(F)F)c3)n2)c1)C1CC1", "activity, negative = inhibition": "11.2% (inactive)"}, {"smiles": "Cc1nn(C)cc1N1C(=O)c2cccc3c(N)ccc(c23)C1=O", "Potency": "14.1 µM (active)"}]}]}
